Source: PubChem BioAssay (National Center for Advancing Translational Sciences (NCATS))
KB-V1 cytotox – kills drug-selected multidrug resistant KB-V1 cells; AID 1347076; Potency, µM (doses to about 46.1 µM), hits mostly cytotoxic; 3.4% of 400,000 active; KB-V1 MDR cells viability, CellTiter-Glo, 72 h; note: % is set by controls: 0 for no effect and ±100 for the full control effect; nearly all actives have a fitted effect of over 60% in size
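KB-V1 MDR subline cells in DMEM (phenol-red free, 10% FBS) exposed to compounds in qHTS concentration series for 72 h at 37 degrees C. Viability read by CellTiter-Glo luminescence; concentration-effect curves fitted after normalization and correction.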
SW480 rerep – induces DNA re-replication in SW480 colon adenocarcinoma cells. SW480 DNA re-replication, Hoechst DNA content imaging, 48 h. Potency, µM (doses to about 46.1 µM), inactives show at the top dose re-replication activation, most hits filed as activators. 1.8% of 340,000 active. AID 624297; note: % of control where 0% means no effect; nearly all actives have a fitted effect of over 55% in size
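Hoechst fluorescence of nuclei (405 nm excitation, 500-530 nm emission) measured by plate-scanning imager after 48 hr compound exposure at 37 C; re-replication scored as increased number of nuclei with elevated intensity.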
HT1080NT lethal – kills 2HG-producing HT-1080-NT fibrosarcoma cells; HT-1080-NT fibrosarcoma viability, CellTiter-Glo ATP luminescence, 48 h; Potency, µM (highest dose often 46.1 µM), without a hit: at the top dose activity, negative = less viability, actives largely listed as cytotoxic; 1.6% of 360,000 active;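 note: NT is the 2HG producing partner of a matched IDH1 knockdown line; 0% = DMSO-treated cells and -100% = media-only wells without cells; nearly all actives have a fitted effect of over 55% in size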
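Viability of the 2HG-overproducing fibrosarcoma line after 48 hours of compound exposure at 37 degrees C was determined by luminescence with CellTiter-Glo, and concentration-effect curves were then fitted and categorized.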
MCF10A rereplic – DNA re-replication induction in MCF 10a cells | MCF 10A DNA re-replication, Hoechst nuclear intensity, 48 h | 2.9% of 350,000 active | Potency, µM (highest dose often 46.1 µM), inactives show top-dose activity, positive = re-replication, most hits filed as activators; note: % of control where 0% means no effect; nearly all actives have a fitted effect of over 50% in size
KB-3-1 tox – kills parental KB-3-1 adenocarcinoma cells; KB-3-1 viability, CellTiter-Glo ATP luminescence, 72 h; Potency, µM (doses to about 46.1 µM), most hits filed as cytotoxic; 1.4% of 400,000 active; note: % is set by controls: 0 for no effect and ±100 for the full control effect; nearly all actives have a fitted effect of over 60% in size
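Cytotoxicity in the drug-sensitive parental line KB-3-1 was scored as loss of CellTiter-Glo luminescence following 72 h incubation with compound. Values come from curve fitting of normalized concentration-response data.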
HT1080 IDH1KD tx – kills HT-1080 cells with IDH1 knockdown. HT-1080 IDH1 knockdown viability, ATP luminescence, 48 h. Potency, µM (top dose mostly 46.1 µM), without a hit: at the top dose activity, negative = toxicity, most hits filed as cytotoxic. 2% of 360,000 active. AID 686971;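 note: 0% = DMSO wells and -100% = cell-free medium wells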
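Knockdown cells (IDH1KD HT-1080) received compounds 2 h after plating at 750 cells/well and were kept 48 h at 37 °C in 5% FBS RPMI. A CellTiter-Glo luminescence read gave % activity for curve fitting.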
An asterisk follows results filed as active; i = inactive; ? = inconclusive; . = no result given; [ ] = another dose, or the depositor's remark. This is a sample that favours compounds with a hit; in the whole collection about 8% have one here. Calls come from the whole dose curve; as a rule, active = well fitted curve in the direction sought with a large enough effect; inconclusive = small, poorly fitted or top-dose-only effect, or another doubt; inactive = no such curve, though single readings can be large; an effect the other way counts as inactive or inconclusive. Potency is the fitted concentration of half-maximal effect.

SMILES	KB-V1 cytotox	SW480 rerep	HT1080NT lethal	MCF10A rereplic	KB-3-1 tox	HT1080 IDH1KD tx
O=c1c2c(nc3n1CCCCC3)-c1ccccc1CC21CCCCC1	i	1%	-20%	1%	i	6%[9.24 µM]
O=C(Cc1ccccc1)NNC(=O)Nc1cccc(Cl)c1	i	14%	-13%	-1%	i	0%
COc1ccccc1NC(=O)CSc1ncn(-c2ccccc2)n1	16µM*	-4%	-4%	-4%	i	-1%
CCCCNc1c(-c2ccc(SC3CCCCC3)c(OC)c2)nc2ccc(Cl)cn12	i	-3%	-2%	?	i	-8%
CC1CCC2C(=O)N(c3ccc(Cc4ccncc4)cc3)C(=O)C2C1 (stereo not given)	10µM*	?	?	-12%	4.6µM*	?
Cc1ccc(-n2c(SCc3ccc(C#N)cc3)nnc2-c2ccccn2)cc1	i	-17%	8%	2%	i	4%
CC1CCCCN1S(=O)(=O)c1ccc(C(=O)N(CCCN(C)C)c2nc3ccc(Br)cc3s2)cc1 (stereo not given)	23µM*	?	18µM*	?	?	?
O=C(COC(=O)c1nc(Cl)ccc1Cl)NCc1cccs1	i	-136%	15%	-12%	i	10%
CC(C)N(Cc1nc(-c2ccccc2)no1)C(=O)C(C)(C)C	i	-6%	11%	1%	i	9%
COc1cc(OC)cc(-c2c(-c3ccc(F)cc3)c3cc(-c4ccc5[nH]ccc5c4)ccc3n2C)c1	21µM*	?	-7%	11%	i	-7%
Cc1ccc(S(=O)(=O)N[C@H](C(=O)NC2CCC(C)CC2)C(C)C)cc1 (stereo not given in full)	i	-12%	-2%	2%	i	-7%
Cn1c(=NC(=O)c2ccc(S(=O)(=O)N3CCCc4ccccc43)cc2)sc2cc(S(C)(=O)=O)ccc21	3.7µM*	0%	3%	4%	i	0%
COc1ccc(-c2oc3ccc(N4CCOCC4)cc3c2C#CC2(O)CCCCC2)cc1	i	?	?	?	21µM*	21µM*
COc1cc(NC(=O)CN(c2ccc(C)cc2)S(=O)(=O)c2cccc3nonc23)cc(OC)c1	i	.	.	.	i	.
O=C(O)c1cccc(-c2noc(-c3ccccc3F)n2)c1	.	-6%	.	2%	.	.
CN(C1CCCCC1)S(=O)(=O)CCNC(=O)c1ccccc1	i	-2%	-1%	1%	i	6%
CCOc1ccc(Nc2oc(-c3ccc(COc4ccc(C)cc4)o3)nc2C#N)cc1	i	.	.	.	i	.
Cc1ccnc2ccc(F)cc12	i	.	.	.	i	.
c1cc(-c2cc3nc(NCC4CC4)ccn3n2)ccc1OCCN1CCOCC1	i	.	2%	.	i	0%
OC[C@@H]1CN(Cc2ccc(-c3ccccc3)cc2)C[C@H](n2cnc3c(Nc4ccccc4)ncnc32)O1	21µM*	.	?	.	13µM*	10µM*
CC(=O)N1c2ccccc2CC1C(=O)N1CCN(c2cccc(Cl)c2)CC1 (stereo not given)	i	.	.	.	i	.
CCOC(=O)CN1C(=O)C(Sc2n[nH]c(-c3ccc(C)cc3)n2)CCc2ccccc21 (stereo not given)	i	0%	?	0%	i	?
O=C(/C=C/c1ccc2c(c1)OCO2)c1cccnc1	i	?	-14%	9%	?	-19%
OC(CNc1ccnc2cc(Cl)ccc12)CNC1CCCCC1 (stereo not given)	?	23µM*	21µM*	?	?	21µM*
C=C(C)COc1ccc(-c2nc(N)ncc2-c2ccc(Br)cc2)c(O)c1	?	?	?	23µM*	21µM*	-25%
SMILES	KB-V1 cytotox	SW480 rerep	HT1080NT lethal	MCF10A rereplic	KB-3-1 tox	HT1080 IDH1KD tx
CCOC(=O)[C@]12CCCC=C1N(Cc1cccc3ccccc13)C(=O)[C@H](CC(=O)NCc1ccc(OC)c(OC)c1)C2	6.5µM*	.	?	.	?	?
COc1cccc(N=NC2C(=O)N(C(N)=S)N=C2C)c1 (stereo not given)	i	?	26µM*	?	i	-6%
COc1ccc2[nH]c(-c3cccc(F)c3)cc(=O)c2c1	?	0.73µM*	?	1.3µM*	0.41µM*	0.52µM*
Cc1cc[n+](CC(=O)c2ccc(NC(=O)c3ccccc3)cc2)cc1	i	-31%	-1%	1.3µM*	?	0%
Oc1cccc(-c2nc3c4c(ncn3n2)-c2ccccc2CC42CCCC2)c1	7.3µM*	-4%	?	2.1µM*	i	11µM*
O=C1N=C2N(CCN3CCCCC3)c3ccccc3N2/C1=C\c1ccc([N+](=O)[O-])s1	i	?	5%	18µM*	i	5%
COc1ccc(-c2cc(C(F)F)n3ncc(C(=O)N4CCc5ccccc5C4)c3n2)cc1	?	15µM*	?	?	i	-27%
CCOC(=O)[C@H]1[C@H]2COc3ccc(OC)cc3[C@@H]2N2C(=O)CN(CCc3c[nH]c4ccccc34)C(=O)[C@@]12C	i	?	0%	27%	i	11%
CCOC(=O)c1c2ccc(OCC(=O)N/N=C/c3ccc(C)cc3)cc2n2ccccc12	?	?	12%	2.6µM*	?	18%
COc1ccc2c(c1OC)CN1CCc3cc4c(cc3[C@@H]1[C@@H]2O)OCO4	i	-5%	0%	14%	i	11%
COc1ccccc1NS(=O)(=O)c1ccc(C(=O)NCCCN2CCOCC2)cc1	i	8.2µM*	-1%	-7%	i	-1%
O=C(CCl)Nc1ccccc1Sc1ccccc1	i	-6%	-7%	?	i	-3%
CCc1ccccc1NC(=O)CC(c1ccc(OC)cc1)n1cccc1 (stereo not given)	7.3µM*	-52%	3%	?	i	3%
Clc1ccc(-c2csc(=Nc3cccnc3)n2CCCn2ccnc2)cc1Cl	10µM*	0%	-25%	?	15µM*	-23%
COc1ccc(C2=NN(C(N)=S)C(c3ccccc3)C2)cc1 (stereo not given)	?	?	-26%	-1%	i	?
O=C(O)c1cc2c(N3CCC(Cc4ccccc4)CC3)ncnc2s1	i	1%	-1%	?	i	-6%
Cc1cccc(N(Cc2ccccc2)C(=O)CCl)c1	?	21%	1.5µM*	?	i	1.3µM*
CCOC(=O)c1ccc(Nc2c(-c3cccc(O)c3)nc3nc[nH]n23)cc1	i	.	.	.	i	.
O=Cc1cn(-c2ccccc2)nc1-c1cc2cc(O)ccc2oc1=O	i	27%	9%	-9%	i	1%
